Source: the supplement of paper PMC13380429

Tested on: Vero E6 infected with SARS-CoV-2
Test: inhibition of SARS-CoV-2 cytopathic effect; higher = more antiviral protection, active = above 15
Settings: 48 h

Measured: inhibition of SARS-CoV-2 cytopathic effect

COC(=O)N[C@H](C(=O)N[C@@H](Cc1ccccc1)[C@@H](O)CN(Cc1ccc(-c2ccccn2)cc1)NC(=O)[C@@H](NC(=O)OC)C(C)(C)C)C(C)(C)C [atazanavir]
inactive: 1 nM -1.78% | 8.33 nM 2.1% | 100 nM 1.84% | 833.33 nM -0.5% | 10000 nM -0.09%

CO[C@H](C(=O)[C@@H](O)[C@@H](C)O)[C@@H]1Cc2cc3cc(O[C@H]4C[C@@H](O[C@H]5C[C@@H](O)[C@H](O)[C@@H](C)O5)[C@@H](O)[C@@H](C)O4)c(C)c(O)c3c(O)c2C(=O)[C@H]1O[C@H]1C[C@@H](O[C@H]2C[C@@H](O[C@H]3C[C@](C)(O)[C@H](O)[C@@H](C)O3)[C@H](O)[C@@H](C)O2)[C@H](O)[C@@H](C)O1 [plicamycin]
inactive: 1 nM 2.66% | 8.33 nM 3.18% | 100 nM 3.85% | 833.33 nM -3.43% | 10000 nM -7.42%

O=C(O)c1cc(O)c2ccc(Cl)cc2n1 [7-chlorokynurenic-acid]
inactive: 1 nM 1.64% | 8.33 nM 1.28% | 100 nM 1.02% | 833.33 nM 1.24% | 10000 nM 1.89%

CCCCNC(=O)NS(=O)(=O)c1ccc(C)cc1 [tolbutamide]
inactive: 1 nM 0.11% | 8.33 nM 0.83% | 100 nM -0.09% | 833.33 nM 0.89% | 10000 nM -0.3%

O=C(CCCl)NCCc1ccccc1 [fenaclon]
inactive: 1 nM 4.5% | 8.33 nM -2.28% | 100 nM 0.58% | 833.33 nM -1.53% | 10000 nM -1.25%
